{"source": "PubChem BioAssay (NCI)", "note": "About 83,000 compounds went through this panel and 20% of them were active in at least one assay; those are over-represented in the sample as a whole.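 The endpoint reported here, percent growth, reads 100 for growth as untreated, 0 for no net growth and -100 for all cells dead.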 Unmarked numbers belong to inactive results. Active and inactive are the calls of the source. Rule for the calls: active = growth percent below 10; inactive = the rest.", "data": [{"tested_on": "HL-60(TB) leukemia", "test": "NCI-60 one-dose screen, 48 h (100 = growth as untreated, 0 = no growth, -100 = all killed)", "details": "10 µM unless noted", "values": [{"smiles": "CCCNC(=O)c1cn2ncnc(Nc3cc(C(=O)NC4CC4)ccc3C)c2c1C", "growth": "129%"}, {"smiles": "Nc1c(C(=O)c2ccccc2)nnc2ncnn12", "growth": "105%"}, {"smiles": "COc1ccc(NC2=C(I)C(=O)c3ncccc3C2=O)cc1", "growth": "-47.5% (active)"}, {"smiles": "O=C(Nc1ccc(-n2ccc3c(NC(=O)c4ccccc4)ncnc32)cc1)c1ccc(Cl)c(C(F)(F)F)c1", "growth": "34.6%"}, {"smiles": "N#CSCC1CC(O)(c2ccccc2)CC(c2ccc(Cl)cc2)O1", "note": "(stereo unspecified)", "growth": "-30.9% (active)"}, {"smiles": "COc1ccc(C(c2cc(OC)c(OC)c(OC)c2)n2ccnc2)cc1O", "note": "(stereo unspecified)", "growth": "-35.9% (active)"}, {"smiles": "CSC(=S)N/N=C(\\C)c1ccccn1", "growth": "-12.1% (active)"}, {"smiles": "O=C1c2ccccc2C(=O)c2sc(Nc3ccc(Cl)cc3)nc21", "growth": "-10.8% (active)"}, {"smiles": "O=C(O)c1cc(N=Nc2ccc(-c3ccc(N=Nc4c(S(=O)(=O)O)cc5ccc(Nc6ccccc6)cc5c4O)cc3)cc2)ccc1O", "growth": "98.9%"}, {"smiles": "CCCC1OC(c2ccc(C(C)C)cc2)OCC1CC", "note": "(stereo unspecified)", "growth": "92.7%"}, {"smiles": "CNc1ccccc1C(N)=O", "growth": "114%"}, {"smiles": "NS(=O)(=O)Oc1ccc2c(ccn2C(=O)C23CC4CC(CC(C4)C2)C3)c1", "growth": "97.6%"}, {"smiles": "CCCCCCNC(=O)Oc1ccc(/C(=C(\\C)c2ccc(Cl)cc2)c2ccc(OCCCN(C)C)cc2)cc1", "growth": "62.9%"}, {"smiles": "CC(C)NC(=O)N/C=C(\\C#N)C(N)=O", "growth": "137%"}, {"smiles": "CCCC[C@@H](C=O)NC(=O)[C@H](CC(C)C)NC(=O)[C@H](CC(C)C)NC(=O)OCc1ccccc1", "growth": "-30.1% (active)"}, {"smiles": "CCOC(=O)/C(=C\\c1ccc2ccccc2c1)P(=O)(OCC)OCC", "growth": "8.83% (active)"}]}]}
